Activity calls are given as the source filed them.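 The calls were made as follows: active = cell killing, with a fitted half-maximal concentration at or below twice the top valid dose tested; inconclusive = flat curve with moderate signal loss, or a poor fit; inactive = effect in the rising direction, plus the rest.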
Test: cell viability loss in HEK293T cells – ATP luminescence, dry powder, set 11, cytotoxicity control, dose response (AID 743335)
Settings: ATP luminescence (CellTiter-Glo), 72 h; series mostly up to 15 µM

SMILES | outcome
Cc1ccc(NC(=O)c2cc(S(=O)(=O)N(C)C)ccc2N2CCCC2)cc1 | inactive
CN(C)S(=O)(=O)c1ccc(N2CCCC2)c(C(=O)Nc2nc3ccccc3s2)c1 | inactive
Cc1cnc(NC(=O)c2cc(S(=O)(=O)N3CCOCC3)ccc2N2CCCC2)s1 | inactive

— PubChem BioAssay AID743335 (Broad Institute, 2014)
